Compound activity as filed in PubChem.
D1 agonist – agonists of human D1 dopamine receptor; HEK293 T-REx D1 cells, calcium flux, agonist mode; P21728; activation, % at 2 µM; 360,000 tested, 1% active; also: 0% is about no effect
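Agonism was scored from calcium flux recorded over 180 s (1 read/s) after pintool compound addition, following a 10-cycle baseline. Cells were inducible force-coupled HEK293 TREx D1, plated overnight at 30 C and loaded with no-wash calcium dye.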
D1 PAM – potentiators of human D1 dopamine receptor; P21728; HEK293 TREx D1 cells, calcium flux, dopamine EC20 potentiation; potentiation, % at 10 µM; 360,000 tested, 0.036% active; AID 504651; in the data active = potentiation above about 30%; also: 0% is about no effect
TRHR PAM – allosteric enhancers of human TRH receptor | TRHR cells, fluo-8 calcium fluorescence, EC20 TRH enhancement | enhancement, % at 2 µM | 360,000 tested, 0.66% active | AID 493056; in the data active = enhancement above about 30%; also: 0% is about no effect
Target sequence (P34981 whole entry, looked up): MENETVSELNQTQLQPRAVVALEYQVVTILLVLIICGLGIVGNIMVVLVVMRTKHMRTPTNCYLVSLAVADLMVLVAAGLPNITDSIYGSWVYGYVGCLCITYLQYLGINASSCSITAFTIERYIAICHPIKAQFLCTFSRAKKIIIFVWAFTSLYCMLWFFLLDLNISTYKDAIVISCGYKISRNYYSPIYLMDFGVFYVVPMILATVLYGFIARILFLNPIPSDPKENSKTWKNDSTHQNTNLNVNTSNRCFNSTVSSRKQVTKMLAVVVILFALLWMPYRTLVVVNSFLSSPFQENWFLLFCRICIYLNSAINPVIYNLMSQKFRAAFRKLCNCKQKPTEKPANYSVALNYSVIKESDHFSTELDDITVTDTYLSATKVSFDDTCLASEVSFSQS
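Enhancer read-out: after compound pinning and an initial kinetic agonist-mode read, an EC20 of TRH (10 nM final) was injected and fluo-8 calcium signal (Ex 480/Em 530) followed at 1 s/cycle for 100 cycles in TRHR-expressing cells.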
TRHR agonist – activates the human TRH receptor. 360,000 tested, 0.18% active. TRHR cells, calcium flux fluo-8, FDSS agonist mode. activation, % at 2 µM. P34981; also: 0% is about no effect
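Steps: seed TRHR cells overnight; add fluo-8 no-wash Ca dye, RT 30 min–1.5 h; record 10 s baseline; pin-transfer compounds; monitor fluorescence 1 cycle/s for the agonist window. Calcium increases flag candidate agonists.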
D1 antagonist – blocks dopamine activation of the human D1 receptor; P21728; HEK293 TREx D1 cells, calcium flux, dopamine EC80; active compounds read low; activity change, negative = inhibition, % at 10 µM; 360,000 tested, 3.2% active; AID 504652; in the data active = activity change below about -30%; also: % is scaled to controls: 0 for no effect and ±100 for the full control effect
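Allosteric or orthosteric antagonism assessed as attenuation of the calcium response to EC80 dopamine, added 180 s after compound, in induced HEK293 Trex D1 cells loaded with no-wash calcium dye.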
Starred values were filed as active, the others as inactive. An excerpt weighted towards active compounds, which were near 4.6% of everything screened. Rule as the data show it, unless noted: active = activation above about 30%; inactive = the rest.

How did c1ccc(-c2cnn3c(-c4ccccc4)c(-c4ccccc4)nc3n2)cc1 do in these assays?
D1 agonist: 475*; D1 PAM: -13; TRHR PAM: 23; TRHR agonist: 173*; D1 antagonist: -48*

What do the screens show for `Clc1cccc(-n2ncc3c(Nc4ccc5c(c4)OCCO5)ncnc32)c1`?
D1 agonist: -4; D1 PAM: -3; TRHR PAM: -4; TRHR agonist: 0; D1 antagonist: -14

Results for COc1ccccc1-c1nnc(SCC(=O)Nc2ccc(N3CCOCC3)cc2)n1C ?
D1 agonist: 0; D1 PAM: 5; TRHR PAM: 2; TRHR agonist: -1; D1 antagonist: -36*

Results for CCOC(=O)c1cc(-c2ccccc2)n(CCCC(=O)Nc2ccc(C)c(C)c2)c1C ?
D1 agonist: 6; D1 PAM: -9; TRHR PAM: 0; TRHR agonist: 1; D1 antagonist: -48*

Results for COc1ccc(S(=O)(=O)N2CCOCC2)cc1NC(=O)C1CCCN1C(=O)c1cccs1 (stereo unspecified) ?
D1 agonist: 3; D1 PAM: -6; TRHR PAM: -4; TRHR agonist: -1; D1 antagonist: -62*

What do the screens show for `COc1cccc(-c2nc(S(=O)(=O)c3ccccc3)c(NCc3ccccc3)o2)c1`?
D1 agonist: 10; D1 PAM: -3; TRHR PAM: 5; TRHR agonist: 0; D1 antagonist: -10

How did CCCCN(CCCC)CCNC(=O)Cn1nc(CC)n2c(cc3sccc32)c1=O do in these assays?
D1 agonist: 1; D1 PAM: -3; TRHR PAM: -3; TRHR agonist: 1; D1 antagonist: -15

What do the screens show for `COC(=O)c1c(-c2cccs2)csc1NC(=O)c1cc(OC)cc(OC)c1`?
D1 agonist: 3; D1 PAM: 0; TRHR PAM: -3; TRHR agonist: 1; D1 antagonist: -1

What do the screens show for `COc1cc(NC(=O)Cn2cc(S(=O)(=O)N3CCC(C)CC3)c3ccccc3c2=O)cc(OC)c1OC`?
D1 agonist: 3; D1 PAM: 4; TRHR PAM: -1; TRHR agonist: 1; D1 antagonist: 0

Results for CCc1cc2cc(C)ccc2nc1SCC(=O)NNC(=O)c1ccco1 ?
D1 agonist: 34*; TRHR PAM: 1; TRHR agonist: -1; D1 antagonist: 12

What do the screens show for `CCOc1ccc2[nH]c(=O)c(CN(CC3CCCN3CC)C(=O)NCc3ccccc3)cc2c1` (stereo unspecified)?
D1 agonist: 3; D1 PAM: 5; TRHR PAM: 2; TRHR agonist: 0; D1 antagonist: -50*

What do the screens show for `CCCCN(CC)C(=O)CSc1nc2n[nH]c(C)c2c(=N)n1-c1ccc(CC)cc1`?
D1 agonist: 4; D1 PAM: 4; TRHR PAM: -6; TRHR agonist: -1; D1 antagonist: -16

How did Cc1ccc(C)c(N2CCN(C(=S)Nc3ccc4nc(N5CCN(C)CC5)cc(C)c4c3)CC2)c1 do in these assays?
D1 agonist: 18; D1 PAM: -13; TRHR PAM: 5; TRHR agonist: 0; D1 antagonist: -61*

How did CCC(=O)N/C(=N/c1nc(C)cc(C)n1)Nc1ccc(C)cc1 do in these assays?
D1 agonist: 0; D1 PAM: -8; TRHR PAM: -8; TRHR agonist: 0; D1 antagonist: -43*

Results for O=S(=O)(NC[C@@H]1CCC[C@H](CNS(=O)(=O)c2c(F)cccc2F)C1)c1ccc2c(c1)OCCO2 ?
D1 agonist: 6; D1 PAM: -4; TRHR PAM: -1; TRHR agonist: 1; D1 antagonist: -2

How did O=C(Nc1ccccc1)c1ccc2c(O)c(S(=O)(=O)c3ccc(Cl)cc3)c(=O)[nH]c2c1 do in these assays?
D1 agonist: 2; D1 PAM: -3; TRHR PAM: -7; TRHR agonist: -1; D1 antagonist: 6

Results for Cc1ccc(CNC(=O)c2c(Nc3c(C)cccc3C)sc(C(=O)c3ccccc3)c2N)cc1 ?
D1 agonist: 8; D1 PAM: 0; TRHR PAM: 5; TRHR agonist: 0; D1 antagonist: -8

Results for Cc1ccc(NC(=O)C(NC2CCCc3ccccc32)c2ccccc2)c([N+](=O)[O-])c1 (stereo unspecified) ?
D1 agonist: 4; D1 PAM: 2; TRHR PAM: 5; TRHR agonist: 0; D1 antagonist: 15

How did C=CCn1cc(CN2CCC(C(=O)Nc3cccc(-c4cccc(F)c4)c3)CC2)c(C)n1 do in these assays?
D1 agonist: 27; D1 PAM: -8; TRHR PAM: 4; TRHR agonist: 4; D1 antagonist: -39*

How did COc1ccc(-c2nc(CSCC(=O)N3CCN(c4ccc(OC)cc4)CC3)c(C)o2)cc1 do in these assays?
D1 agonist: 4; D1 PAM: -5; TRHR PAM: 6; TRHR agonist: 0; D1 antagonist: -37*

What do the screens show for `COCCn1c(Cc2ccccc2)nnc1SC(C)C(=O)NC1CC1` (stereo unspecified)?
D1 agonist: 1; D1 PAM: -2; TRHR PAM: -3; TRHR agonist: 0; D1 antagonist: -43*

What do the screens show for `CC1CC(C)(C)Nc2ccc(N=O)cc21` (stereo unspecified)?
D1 agonist: 2; D1 PAM: -4; TRHR PAM: 11; TRHR agonist: -1; D1 antagonist: -45*

What do the screens show for `CCOC(=O)CN1C(=O)C(=O)N(Cc2cccc(C)c2)C1=O`?
D1 agonist: 33*; D1 PAM: 2; TRHR PAM: 6; TRHR agonist: -1; D1 antagonist: -25

What do the screens show for `Cc1cc2c(cc1C)NC(c1c(C)n(C)n(-c3ccccc3)c1=O)C1=C(CC(C)(C)CC1=O)N2` (stereo unspecified)?
D1 agonist: 81*; D1 PAM: -4; TRHR PAM: 1; TRHR agonist: 43*; D1 antagonist: 9

What do the screens show for `CN1CCN(NC(=O)Nc2cccc(Cl)c2Cl)CC1`?
D1 agonist: 1; D1 PAM: -4; TRHR PAM: 2; TRHR agonist: 3; D1 antagonist: -2

How did Cc1ccc(S(=O)(=O)N(Cc2ccc(F)cc2)Cc2ccco2)cc1 do in these assays?
D1 agonist: 8; D1 PAM: -10; TRHR PAM: -7; TRHR agonist: 1; D1 antagonist: -33*

Results for CC(C)NCCCOc1ccc(Cl)cc1Br ?
D1 agonist: 47*; D1 PAM: -10; TRHR PAM: 8; TRHR agonist: 0; D1 antagonist: -25

How did Cc1ccc(CNS(=O)(=O)c2cc3c(cc2Cl)NC(=O)CO3)o1 do in these assays?
D1 agonist: 2; D1 PAM: 4; TRHR PAM: 0; TRHR agonist: 0; D1 antagonist: -17

Results for CCc1c(C)c2cc(Cl)c(O)c(CN(CC)CC)c2oc1=O ?
D1 agonist: -2; D1 PAM: 2; TRHR PAM: 38*; TRHR agonist: 0; D1 antagonist: 4
